The results in this text go back to PubChem BioAssay.

The nature of this experiment: compounds binding Alexa647 anti-His antibody – biochemical, small-molecule microarray, 635 nm fluorescence, artefact control for SMM control protein annotation, primary screen (AID 1128).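 Also: score merges feature fluorescence with signal-to-noise for each printed compound spot.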 The conditions noted are these: higher = more signal.
`C[C@@H]1ON(c2ccccc2)[C@H](c2ccccc2)[C@H]1C(=O)O` came in with a composite z-score of 0.468.

With `C[C@]1(C(=O)O)c2ccccc2C(=O)N(Cc2cc(F)cc(C(F)(F)F)c2)[C@H]1c1ccc(CO)cc1`, the composite z-score is 0.201.

With `COCCOC(=O)N1C(=O)[C@@]2(c3cc(C#CCCO)ccc31)[C@H](c1ccccc1OCCO)N1[C@H](c3ccccc3)[C@H](c3ccccc3)OC(=O)[C@H]1[C@@H]2C(N)=O`, the composite z-score came to 1.75.

Compound `O=C1[C@H]2C=C(I)[C@H](C[C@@H]2OCCCCCCO)[C@@]12CO2` yielded a composite z-score of -0.624.

`C=CCOC(=O)[C@@H]1[C@H]2C(=O)O[C@H](c3ccccc3)[C@H](c3ccccc3)N2[C@H](c2ccc(OCCOC(=O)[C@H]3C[C@H]4C(=O)N[C@@H](CCCCN(C)C)C(=O)N4[C@H]3c3ccc(O)cc3)cc2)[C@@]12C(=O)Nc1ccc(I)cc12` registered a composite z-score of 1.2.

In turn, `O=C(NCc1ccccc1)[C@@H]1c2ccccc2C(=O)N(Cc2cc(C(F)(F)F)cc(C(F)(F)F)c2)[C@H]1c1ccc(CO)cc1` displayed a composite z-score of 0.618.

For the compound `CCCC[C@H]1C[C@@H]1[C@@H]1N(C(C)=O)[C@H](c2cccc(OC)c2)CC12CC2`, the composite z-score is -0.101.

For the compound `CCOC(=O)C1=CCC(c2cc3ccccc3[nH]2)N(CCN2CC(C(=O)OCC)=CCC2c2cc3ccccc3[nH]2)C1` (stereo not given), the composite z-score worked out at 1.65.

`C=C(CCCC)/C(=C/C[C@H](OC(C)=O)c1cccc(OCCO)c1)c1cnc2ccccc2c1` had a composite z-score of -0.966.

On to `CCCN1C(=O)[C@@]2(c3ccc([N+](=O)[O-])cc3)CC(=O)N(CC34CC5CC(CC(C5)C3)C4)[C@@H]2c2ccc(CO)cc21`, for which the composite z-score was -0.0371.
